Screening results deposited in PubChem BioAssay by National Center for Advancing Translational Sciences (NCATS).
Most compounds without a hit are left out; they make up all but 7.8% or so of the library.
Tau filament bind – binders of human tau filaments. P10636. recombinant tau filaments, thioflavin S fluorescence, 15 h; filaments grown with octadecylsulfate alongside compound. Potency, µM (series often up to 57.1 µM), without a hit: at the highest dose activity change, negative = inhibition. 71,000 compounds, 2% hits. AID 596;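 also: % is scaled to controls: 0 for no effect and ±100 for the full control effect; actives lower thioflavin S fluorescence by blocking filaments or displacing dye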
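Tau 2 uM in ThS buffer dispensed; compound added; 60 uM ODS added (finals 1 uM tau, 30 uM ODS); 15 h 37 C; fluor ex450/em510.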
TSHR agonist – activates the human thyroid stimulating hormone receptor; P16473; HEK293-CNG-TSHR cells (CNG channel as cAMP sensor), membrane potential dye, cAMP; Potency, µM (top dose mostly 57.1 µM), for inactives: at the highest dose activation, actives largely listed as activators; 73,000 compounds, 0.48% hits; AID 926; active = well fitted activation curve with a large enough effect in the main read-out, with a control signal flat, not every such curve was filed as active; inconclusive = small, poorly fitted or top-dose-only effect, or a change in a side signal; inactive = no such curve, though single readings can be large or run the other way; % of control where 0% means no effect;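 also: the control signal comes from parental cells without the receptor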
Target sequence (P16473 whole entry, looked up): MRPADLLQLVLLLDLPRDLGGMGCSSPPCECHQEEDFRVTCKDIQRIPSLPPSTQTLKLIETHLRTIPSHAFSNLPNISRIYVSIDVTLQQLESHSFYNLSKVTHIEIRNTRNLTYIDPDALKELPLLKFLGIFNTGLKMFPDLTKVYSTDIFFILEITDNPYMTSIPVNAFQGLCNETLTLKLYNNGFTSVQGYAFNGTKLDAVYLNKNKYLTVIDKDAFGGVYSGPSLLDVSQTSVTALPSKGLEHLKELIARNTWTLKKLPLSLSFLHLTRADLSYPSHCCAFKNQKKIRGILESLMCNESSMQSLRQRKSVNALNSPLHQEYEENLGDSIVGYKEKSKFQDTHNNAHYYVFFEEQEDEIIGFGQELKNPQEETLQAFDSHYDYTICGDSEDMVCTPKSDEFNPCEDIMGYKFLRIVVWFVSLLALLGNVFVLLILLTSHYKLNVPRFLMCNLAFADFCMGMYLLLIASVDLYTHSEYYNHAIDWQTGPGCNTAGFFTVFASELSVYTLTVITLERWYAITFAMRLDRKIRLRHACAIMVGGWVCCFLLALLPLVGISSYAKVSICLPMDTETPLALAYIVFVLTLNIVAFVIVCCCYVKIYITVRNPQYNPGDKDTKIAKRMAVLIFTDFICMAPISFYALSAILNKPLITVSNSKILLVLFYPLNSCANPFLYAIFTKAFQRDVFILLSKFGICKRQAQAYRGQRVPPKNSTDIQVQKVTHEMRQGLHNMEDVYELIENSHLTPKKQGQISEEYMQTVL
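HEK 293 cells stably expressing TSHR and a modified CNG channel, with CNG-only parental cells as counterscreen, were preloaded 60 min at room temperature with membrane potential dye containing 100 uM RO 20-1724. Compound exposure was 30 min, and depolarization was read as fluorescence at 590 nm.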
Luciferase inh – blocks Photinus pyralis firefly luciferase activity | Potency, µM (titrated, usually from 57.1 µM), without a hit: at the highest dose activity change, negative = inhibition, most hits filed as inhibitors | 72,000 compounds, 2.2% hits | purified firefly luciferase, luminescence, 8 min; also: % is scaled to controls: 0 for no effect and ±100 for the full control effect; nearly all actives have a fitted effect of over 40% in size
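Here, luciferase activity is measured as luminescence following an 8 min room-temperature reaction at 10 uM ATP, pH 7.2. Every library sample is titrated.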
Bst PK mod – modulators of Bacillus stearothermophilus pyruvate kinase. Potency, µM. 51,000 compounds, 1.2% hits. AID 361. purified pyruvate kinase, luminescence ATP production; ribose 5-phosphate activator present at AC10; in the data active = potency below about 11 µM; inconclusive = mostly about 12 µM to 25 µM;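 the screen sought inhibitors and activators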;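 also: scaled between full activation by ribose 5 phosphate and full inhibition by luteolin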
HEK293 cAMP ctrl – counter-screen for TSHR agonists: cAMP increase in parental HEK293. AID 938. 73,000 compounds, 2.5% hits. Potency, µM (doses to about 57.1 µM), for inactives: at the top dose activation, actives largely listed as activators. parental HEK293 CNG cAMP sensor, membrane potential fluorescence; also: % of control where 0% means no effect; nearly all actives have a fitted effect of over 55% in size
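Parental HEK 293 cells stably expressing a cAMP-gated CNG channel were loaded with membrane potential dye containing 100 uM RO 20-1724 for 60 min. Compound added for 30 min; depolarization read as fluorescence intensity at 590 nm.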
ALOX15 inhib – blocks human 15-lipoxygenase activity; Potency, µM (doses to about 57.1 µM), for inactives: at the top dose activity change, negative = inhibition, actives largely listed as inhibitors; 74,000 compounds, 1.4% hits; purified 15hLO-1, xylenol orange hydroperoxide absorbance; P16050; also: % is scaled to controls: 0 for no effect and ±100 for the full control effect; nearly all actives have a fitted effect of over 55% in size
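Hydroperoxide formed from arachidonic acid (50 uM) by purified human 15hLO-1 (40 nM) oxidizes ferrous iron, and the ferric-xylenol orange complex is read at 573 versus 405 nm. Compounds were preincubated 15 min; reaction ran 6 min at room temperature.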
Starred values were filed as active, the others as inactive; i = inactive; u = inconclusive; x = no result shown; [ ] = remark or other dose. Unless noted, calls follow the shape of the dose curve; as a rule, active = well fitted curve in the direction sought with a large enough effect; inconclusive = small, poorly fitted or top-dose-only effect, or another doubt; inactive = no such curve, though single readings can be large; an effect the other way counts as inactive or inconclusive. Potency is read from the fitted curve at half-maximal effect.

SMILES | Tau filament bind | TSHR agonist | Luciferase inh | Bst PK mod | HEK293 cAMP ctrl | ALOX15 inhib
O=C(O)c1cc2ccccc2c(Cc2cc3ccccc3c(C(=O)O)c2O)c1O (tested in a mixture with another compound) | 18%[25.6 µM] | -7%[25.6 µM] | 6%[25.5 µM] | x | 6%[25.6 µM] | -8%[25.6 µM]
O=C(Nc1nc2c(s1)CCCC2)C1COc2ccccc2O1 (stereo not drawn) | 0% | u | 10µM* | x | u | -11%
C=CCn1c(=N)n(CC(O)COc2ccccc2OC)c2ccccc21 (stereo not drawn) | 35% | 21% | 0% | x | 29% | -4%
CCCCCCCCCCCC1=C(O)C(=O)C=C(O)C1=O | 3.2µM* | 0% | -17% | x | 4% | 5µM*
COc1ccc(-c2coc3cc(O)ccc3c2=O)c(OC)c1 | x | x | x | x | x | -1%
CCOc1ccccc1N1CCN(c2nc3ccccc3nc2C(C#N)C(=O)OC)CC1 (stereo not drawn) | x | x | -1%[25.5 µM] | >26 | x | x
O=C1C=C[C@@H](O)[C@H]2[C@@H]3C(=O)N(c4cccc(Oc5ccccc5)c4)C(=O)[C@@H]3CC[C@H]12 | x | -3%[11.4 µM] | 1%[11.4 µM] | x | -2%[11.4 µM] | 2%[11.4 µM]
CCCn1nnc(NC(=O)c2ccc(Cl)cc2Cl)n1 | 0% | -2% | -12% | >57 | 2% | 0%
CC(C)CNC1=CC(=O)CC(c2ccco2)C1 (stereo not drawn) | -23% | 13% | -2% | x | 14% | 10µM*
CO[C@H]1COC(=O)C/C=C\[C@@H](C)[C@H](OC)COC(=O)[C@H]2CCCN2C(=O)C/C=C\[C@@H]1C | x | -7%[11.4 µM] | -2%[11.4 µM] | x | -3%[11.4 µM] | 7%[11.4 µM]
COc1ccc2c(C)nc(Nc3nc(C)cc(=O)[nH]3)nc2c1 | -8% | -17% | -2% | >57 | -1% | 2%
O=C1c2ccccc2C(=O)N1CCCCN(C(=O)c1ccco1)c1ccc(Cl)cc1 | -8% | u | 3% | x | 25µM* | -6%
COc1cccc(-c2cnc(NCc3cc(Cl)ccc3O)n2C)c1 | 30% | u | 0% | >57 | -47% | 32µM*
Cc1nc2cnc(Oc3cccc(Cl)c3)nc2n(C[C@H]2CCCO2)c1=O | -2% | u | 1%[11.4 µM] | x | u | 7%
Cc1ccc(S(=O)(=O)N[C@H](C(=O)O)C(C)C)cc1 | 8%[11.4 µM] | 0%[11.4 µM] | 1%[11.4 µM] | x | 1%[11.4 µM] | 0%[11.4 µM]
Cc1csc(-c2coc3cc(O)cc(C)c3c2=O)n1 | 10% | -18% | u | x | -27% | 16µM*
COc1ccc(O[C@H]2C=C[C@@H](c3ccccc3)O[C@H]2CO/N=C2/c3cc(OC)ccc3O[C@@H](c3cccc(OC)c3)[C@H]2O)cc1 | x | 27%[11.4 µM] | 0%[11.4 µM] | x | -1%[11.4 µM] | 0%[11.4 µM]
COc1cccc(Oc2cn[nH]c2-c2ccc(OC)cc2O)c1 | u | u | 2% | >57 | u | u
CN(c1cccc(NC(=O)Nc2cccc(Cl)c2)c1)S(C)(=O)=O | 6% | 2% | 10µM* | u | 2% | -8%
CC(C)COc1ccc(-c2nnc(-c3ccco3)o2)cc1 | 27% | u | 16µM* | 9.5* | u | -23%
O=C(NCc1ccco1)c1ccc(S(=O)(=O)c2cccc(S(=O)(=O)N3CCOCC3)c2)cc1 | 9% | -2% | -9% | x | 6% | -1%
O=c1c(-c2cc(F)cc(F)c2)nc2cncnc2n1Cc1ccc(F)cc1 | u | u | 1%[11.4 µM] | x | u | 7.9µM*
O=C(O)Cc1cccc2c(=O)cc(-c3ccccc3)oc12 | 2%[11.4 µM] | 2%[11.4 µM] | 5%[11.4 µM] | x | 3%[11.4 µM] | 2%[11.4 µM]
COc1ccccc1CN1CCC2(CC1)CCN(C(=O)c1cc(C(F)(F)F)cc(C(F)(F)F)c1)CC2 | -20% | x | 3%[11.4 µM] | x | -15% | 3%
O=c1c2ccccc2nc(SCc2nc(-c3ccccc3)no2)n1-c1ccc(F)cc1 | 45% | u | 3% | x | u | -10%
SMILES | Tau filament bind | TSHR agonist | Luciferase inh | Bst PK mod | HEK293 cAMP ctrl | ALOX15 inhib
CCOC(=O)OCC1OC(c2ccccc2)C=CC1Oc1ccc(F)cc1C (stereo not drawn) | x | 10%[11.4 µM] | x | x | 14%[11.4 µM] | -9%[11.4 µM]
Fc1ccc(Nc2nc(-c3ccoc3)nc3ccccc23)cc1 | 13µM* | -4% | 1%[2.29 µM] | x | 16% | 0%
CCOC(=O)C1=C(C)NC(SCC(=O)OC)=C(C#N)C1c1ccc(C(=O)OC)cc1 (stereo not drawn) | -26% | u | 0% | >57 | u | 5µM*
O=C(O)[C@H]1CCc2ccc3ccccc3c2[C@H]1c1cccc2ccccc12 | 3%[11.4 µM] | 12%[11.4 µM] | 4%[11.4 µM] | x | 17%[11.4 µM] | 2%[11.4 µM]
COc1cccc(Nc2nc(-c3sc(N)nc3C)cs2)c1 | 13µM* | x | -21% | i | 2% | -1%
CCC(=O)N1CCN(c2ccccc2NC(=O)COc2cc(C)ccc2C(C)C)CC1 | 10% | u | -1% | >57 | 16µM* | -19%
CS(=O)(=O)N(CC(=O)NCc1ccccn1)Cc1ccc(Cl)cc1 | 2% | x | -1% | >57 | 9% | 6%
Cc1ccnc(SCC(=O)Nc2sc3c(c2C#N)CCCC3)n1 | -2% | u | -3% | >57 | 20µM* | -14%
CCOC(=O)C1CCCN(Cc2cc(OC)c(O)c(OC)c2)C1 (stereo not drawn) | x | 2% | x | x | 3% | 1%
CCOc1cccc(C(=O)Nc2ccc(N3CCN(S(C)(=O)=O)CC3)cc2)c1 | -15% | 1%[11.4 µM] | -2% | >57 | -10% | -2%
CC1(C)Cc2ccccc2-c2nnc(SCc3ccc(C#N)cc3)n21 | 38% | u | 1% | >57 | 25µM* | -22%
COc1ccc(-c2coc3cc(O)cc(O)c3c2=O)cc1 | u | -10% | -16%[25.5 µM] | u | -16% | -27%[25.6 µM]
COc1ccc(C/C(O)=C(\C#N)c2nc3ccccc3s2)cc1 | 3% | u | 3% | >57 | 32µM* | -6%
COc1ccccc1Nc1nc2ccccc2n1C | 5% | -6% | 16µM* | x | 5% | -6%
Cc1ccccc1-c1cncnc1Nc1ccc(F)cc1 | -9% | x | -3%[2.29 µM] | x | 15% | 3%
COc1ccccc1C(=O)Nc1ccc2c(c1)nc1n2CCSC1 | -19% | -5% | 5µM* | 5.6* | 2% | 12%
NC(=O)CCCCC(N)=O | 0% | 1% | x | x | 7% | 5%
COc1ccc(-c2oc3ccccc3c(=O)c2O)cc1OC | x | x | x | x | x | -6%
CCCc1[nH]n(-c2nc3ccccc3s2)c(=O)c1C=NCCN1CCOCC1 | x | x | -4%[25.5 µM] | >26 | x | x
